Results published in the supplement of paper PMC10011410.
± gives the standard deviation of the averaged measurements.

Test system: AmpC beta-lactamase (E. coli)
Assay: AmpC inhibition relative to DMSO; higher = more inhibition
Procedure: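 Aggregation counter-screen: inhibition of E. coli AmpC beta-lactamase (5 nM, nitrocefin substrate, 50 mM sodium phosphate pH 7.0, RT, 5 min) by KAT inhibitors at 4, 11, 33 and 100 uM, with or without 0.01% Triton X-100. Percent inhibition is relative to DMSO controls. Four technical replicates.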

[1] = 4 µM, detergent: 0.01% Triton X-100
[2] = 11 µM, detergent: 0.01% Triton X-100
[3] = 33 µM, detergent: 0.01% Triton X-100
[4] = 100 µM, detergent: 0.01% Triton X-100
[5] = 100 µM, detergent: no detergent

SMILES | AmpC inhibition [1] [%] | AmpC inhibition (4 µM, detergent: no detergent) [%] | AmpC inhibition [2] [%] | AmpC inhibition (11 µM, detergent: no detergent) [%] | AmpC inhibition [3] [%] | AmpC inhibition (33 µM, detergent: no detergent) [%] | AmpC inhibition [4] [%] | AmpC inhibition [5] [%]
CNC(=O)Nc1ccc2c(c1)[C@@]1(CC2)OC(=O)N(CC(=O)N(Cc2ccc(F)cc2)[C@@H](C)C(F)(F)F)C1=O | 9.1 ± 0.37 | 2.44 ± 8.2 | 6.71 ± 1 | 7.48 ± 3.8 | -0.0601 ± 2.8 | -5.13 ± 2 | -4.9 ± 5.7 | -1.81 ± 4.7
O=C(NNS(=O)(=O)c1ccccc1F)c1cc(F)cc(-c2ccccn2)c1 | 10.7 ± 1.2 | 1.11 ± 11 | 5.78 ± 2.7 | 8.02 ± 4.7 | -0.0162 ± 1.5 | 4.81 ± 1.3 | 0.832 ± 4.9 | 5.91 ± 3.5
CC1(C)CCC2=C(O1)c1ccccc1C(=O)C2=O | 10.1 ± 3.2 | 0.565 ± 6.8 | 2.63 ± 1.6 | -4.82 ± 5.1 | 6.33 ± 3.7 | -16.2 ± 7.7 | -0.871 ± 3.1 | 4.94 ± 2
COc1ccc(/C(Cl)=C(/C=O)c2ccc(OC)cc2)cc1 | -3.57 ± 3.7 | -5.33 ± 6.8 | 3.37 ± 5.7 | 3.21 ± 3.9 | 8.7 ± 7.1 | 0.384 ± 4.4 | 3.87 ± 1.3 | 12.1 ± 2.9
O=C(NNS(=O)(=O)c1ccccc1)c1cc(-c2ccnnc2)ccc1F | 9.2 ± 1.8 | 2.19 ± 10 | 3.76 ± 1.8 | 16.9 ± 8 | 3.27 ± 1.3 | 5.35 ± 1.6 | 12.2 ± 5.5 | 11.9 ± 7.5
